# Screens deposited in PubChem by National Center for Advancing Translational Sciences (NCATS).
# RORg inh – blocks mouse ROR gamma transcriptional activity; P51450; Drosophila S2 Gal4-RORgamma UAS-luciferase reporter, 20 h; Potency, µM (highest dose often 53.6 µM), without a hit: at the highest dose activity change, negative = inhibition, most hits filed as inhibitors; 5.4% of 310,000 active; AID 2551; also: nearly all actives have a fitted effect of over 60% in size
# Target sequence (P51450 whole entry, looked up, the tested form may be a part): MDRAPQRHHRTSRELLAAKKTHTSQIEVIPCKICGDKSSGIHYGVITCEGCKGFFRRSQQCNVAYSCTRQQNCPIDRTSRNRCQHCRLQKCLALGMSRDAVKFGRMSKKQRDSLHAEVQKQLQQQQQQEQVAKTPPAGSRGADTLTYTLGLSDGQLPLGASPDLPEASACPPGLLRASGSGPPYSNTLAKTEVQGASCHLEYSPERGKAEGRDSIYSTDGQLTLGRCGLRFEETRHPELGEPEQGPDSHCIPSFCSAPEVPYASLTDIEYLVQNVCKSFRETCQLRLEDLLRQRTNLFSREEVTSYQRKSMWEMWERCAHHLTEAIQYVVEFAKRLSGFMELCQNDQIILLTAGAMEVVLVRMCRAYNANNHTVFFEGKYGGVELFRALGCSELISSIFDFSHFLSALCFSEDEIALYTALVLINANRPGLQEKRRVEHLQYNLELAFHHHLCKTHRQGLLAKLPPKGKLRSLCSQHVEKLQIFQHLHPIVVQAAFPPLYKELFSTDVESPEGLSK
#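 Using a luciferase readout, inhibitors were identified by reduced reporter activity in Drosophila cells coexpressing a copper-inducible Gal4–ROR gamma fusion and UAS-driven Photinus luciferase, incubated 20 hr after 700 uM copper sulfate.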
# ELG1 repair inh – blocks ELG1-dependent DNA repair in HEK293T cells | HEK293T ELG1-luciferase reporter, luminescence, 16 h; DNA damage induced by 5-fluorouridine | Potency, µM (series often up to 46.1 µM), for the others: at the top dose activity change, negative = inhibition, most hits filed as inhibitors | 2.3% of 330,000 active; also: nearly all actives have a fitted effect of over 55% in size
#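 Cells (2,000 per well) received 5-fluorouridine plus test compound or DMSO and were incubated 16 hr at 37 °C, 5% CO2. Luciferase activity was read by luminescence 30 min after ONE-Glo addition; signal suppression marked inhibition of damage-induced ELG1 function.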
# 12-LOX inh – blocks human arachidonate 12S-lipoxygenase. P18054. purified 12hLO, xylenol orange hydroperoxide absorbance. Potency, µM (doses to about 108 µM), for inactives: at the top dose activity change, negative = inhibition, actives largely listed as inhibitors. 1.1% of 580,000 active. AID 1671190
#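 Purified human 12hLO at 150 nM in 25 mM Hepes, 0.01% Triton X-100, pH 7.0, preincubated 15 min at room temperature with compound. Reaction started with 40 uM arachidonic acid, 30 min at room temperature. Hydroperoxide measured by Fe-xylenol orange, 573/405 nm absorbance ratio.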
# Gal4-VP16 FLuc – Gal4-VP16 reporter inhibition counter-screen. Drosophila S2 Gal4-VP16 UAS-luciferase, luminescence, 20 h. AID 2546. 3.5% of 310,000 active. Potency, µM (highest dose often 53.6 µM), for the others: top-dose activity, negative = inhibition, most hits filed as inhibitors;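 also: Gal4-VP16 expression switched on by copper sulfate through the metallothionein promoter; nearly all actives have a fitted effect of over 50% in size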
# DT40 TDP1 CPT – growth inhibition of DT40 Tdp1-/-;hTDP1 cells with camptothecin (screen for TDP1 inhibitors); chicken DT40 Tdp1-/-;hTDP1 cells + 20 nM CPT, ATP luminescence, 48 h; Potency, µM (doses to about 46.2 µM), without a hit: at the highest dose activity change, negative = growth inhibition, hits mostly inhibitors; 12% of 420,000 active; also: nearly all actives have a fitted effect of over 55% in size
#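 Chicken DT40 Tdp1-/- cells stably complemented with human TDP1 were seeded at 400 cells/well in medium containing 20 nM camptothecin, exposed to pin-transferred compounds, and grown at 37 °C for at least 48 hr. Viability was read as ATP luminescence.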
# DT40 TDP1 no CPT – qHTS for Inhibitors of human tyrosyl-DNA phosphodiesterase 1 (TDP1): qHTS in cells in absence of CPT | DT40 Tdp1-/- hTDP1 cells, no CPT, ATP luminescence, 48 h | Potency, µM (series often up to 46.2 µM), inactives show at the top dose activity change, negative = growth inhibition, hits mostly inhibitors | 15% of 420,000 active | AID 686978, 2013; also: nearly all actives have a fitted effect of over 55% in size
#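 Growth of hTDP1-complemented DT40 Tdp1-knockout cells is measured by ATP luminescence after at least 48 hr compound exposure at 37 °C, with DMSO substituting for the 20 nM CPT used in the parallel screen.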
# * hit, by the source's call; ? = inconclusive; . = no result shown; [ ] = remark or other dose. Shown are actives, neighbours in structure and some others; about 15% of the full set was active somewhere. Calls follow the shape of the dose curve; as a rule, active = well fitted curve in the direction sought with a large enough effect; inconclusive = small, poorly fitted or top-dose-only effect, or another doubt; inactive = no such curve, though single readings can be large; an effect the other way counts as inactive or inconclusive. % is scaled to controls: 0 for no effect and ±100 for the full control effect; potency is read from the fitted curve at half-maximal effect.
SMILES,RORg inh,ELG1 repair inh,12-LOX inh,Gal4-VP16 FLuc,DT40 TDP1 CPT,DT40 TDP1 no CPT
Cc1ccc(S(=O)(=O)N2CCN(Cn3ncc4ccccc4c3=O)CC2)cc1,.,.,2%,.,.,.
Cc1ccc(-c2nnc(NCc3nc4ccccc4[nH]3)c3ccccc23)cc1S(=O)(=O)N(C)C,-2%,10µM*,-4%,3%,10µM*,23µM*
COCc1nc(C2CC(N)C2)cc(N(C)Cc2noc3c2CCCC3)n1 (configuration not stated),.,.,45%,.,.,.
Cc1ccc(Cl)cc1N1CCN(Cc2nc3ccsc3c(=O)[nH]2)CC1,11µM*,0%,?,?,?,?
COc1cccc(-n2cnc3scc(-c4ccc(Cl)cc4)c3c2=O)c1,.,.,-3%,.,.,.
O=C(NCCN1CCC(n2c(=O)[nH]c3ccccc32)CC1)c1ccc(F)c(F)c1,.,.,?,.,0.33µM*,-35%
CC1=C(NC(=O)c2ccc(Cl)cc2)C(c2c[nH]c3ccccc23)n2ncnc2N1 (configuration not stated),.,.,5%,.,.,.
COc1ccc(OC)c(C2CC(=O)Nc3c2c(C)nn3-c2ccc3nnc(C)n3n2)c1 (configuration not stated),.,.,7%,.,.,.
Cc1ccccc1C(=O)NCc1coc(-c2cccs2)n1,.,.,6%,.,.,.
CN1C/C(=C\c2ccc(N3CCOCC3)cc2)C(=O)/C(=C/c2ccc(N3CCOCC3)cc2)C1,?,?,-4%,15%,?,21µM*
Cc1ccc(C)c(N2CCN(C(=O)c3ccc(Cn4c(=O)[nH]c5ccccc5c4=O)cc3)CC2)c1,11%,?,-17%,?,?,?
Cc1ccc(NS(=O)(=O)c2cc3c4c(cccc4c2)C(=O)NC3=O)cc1,-2%,?,-18%,-4%,?,9.2µM*
Cc1ccc(N2C(=O)c3cccc4c(N)ccc(c34)C2=O)c2cccnc12,?,?,-12%,?,0.0082µM*,0.021µM*
CN1CCN(c2ccccc2NC(=O)c2cccc(OCc3ccccc3)c2)CC1,?,21µM*,12%,-30%,?,21µM*
COc1ccc(/C=N/NC(=S)Nc2cccc(C(=O)O)c2)cc1OC,?,12%,?,-26%,9%,-6%
CC(C)COc1ccc(C(=O)N(Cc2ccco2)C2CCS(=O)(=O)C2)cc1 (configuration not stated),?,?,67%,-8%,?,16µM*
N=c1n(CCN2CCOCC2)c2ccccc2n1CC(=O)c1ccc(Cl)c(Cl)c1,?,?,?,4µM*,?,18µM*
Cc1cc(Br)cn2c(Cc3ccccc3)c(-c3ccc(C#N)cc3)nc12,.,.,?,.,18µM*,?
Fc1ccc(-n2[nH]nnc2=S)cc1N1CCCC1,3%[10 µM],28%,8.9µM*,?,-18%,-1%
O=C(Nc1cccnc1Cl)c1cnn2c1NC(=C1CC1)C=C2C(F)F,.,.,.,.,?,8.9µM*
CC1=C(C(=O)OC(C)C)C(c2ccc(C)cc2)CC(=O)N1Cc1cccc(C#N)c1 (configuration not stated),.,.,4%,.,.,.
Nc1nccnc1C(=O)NCC#Cc1ccccc1,.,.,39%,.,.,.
CN(C)c1ccc(-c2ccnc3c2CC(C)(C(=O)Nc2ccc4c(c2)OCO4)O3)cc1 (configuration not stated),.,.,-1%,.,-20%,-3%
O=C(CCc1ccccc1)N1CC=C(c2c[nH]c3ccccc23)CC1,.,.,53%,.,.,.
Cc1cccnc1NC(=O)c1ccc([N+](=O)[O-])o1,-37%,9%,-8%,-23%,?,?
SMILES,RORg inh,ELG1 repair inh,12-LOX inh,Gal4-VP16 FLuc,DT40 TDP1 CPT,DT40 TDP1 no CPT
CCOc1ccc2[nH]c3c(N4CCc5ccccc5C4)ncnc3c2c1,?,18µM*,?,?,15µM*,16µM*
Cc1ccc(C)c(C(=O)N2CCC(c3nc4c(nnn4Cc4ccccc4)c(=O)[nH]3)CC2)c1,.,.,-12%,.,?,8.2µM*
O=C(CC[C@H]1NC(=O)c2ccccc2NC1=O)NCCCc1nc2ccccc2[nH]1,.,.,24%,.,.,.
CCOc1ccc(/C=N/Nc2nc(C)cs2)c(O)c1,1.4µM*,?,?,2.2µM*,10µM*,?
COc1cc2c3nnc(-c4ccc(F)cc4)c-3cn(Cc3cccc(F)c3)c2cc1OC,?,0%,.,-30%,2.3µM*,2.6µM*
Cc1ccc(C(=O)Nc2ccc(-c3nccs3)cc2)c(C)c1,.,.,46%,.,.,.
O=C1CN(C(=O)c2ccnc(-c3nnc4ccc(Nc5ccccc5)nn34)c2)CCN1,.,.,3%[176 µM],.,.,.
COc1ccc2cc(C(C)C(=O)Nc3cccc(S(=O)(=O)N(C)C)c3)ccc2c1 (configuration not stated),?,?,?,-5%,?,23µM*
CCCC(=O)NC(=S)Nc1cccc2c(O)cccc12,13µM*,6%,?,?,-12%,-27%
Cc1ccc(-c2nn3c(-c4ccccc4C)nnc3c3ccccc23)cc1,.,.,-18%,.,?,18µM*
Cn1nc(C(=O)N2CCN(c3ccc(Cl)cc3)CC2)c2c1-c1ccccc1SC2,.,.,-23%,.,?,?
C=CCN1C=C2C(=O)C(C)(OC(=O)c3ccc(OC)cc3)C(=O)C(c3ccco3)=C2C=C1CCCC (configuration not stated),-14%,1%,-19%,-1%,13µM*,-4%
CCc1ccc(S(=O)(=O)c2cn(Cc3ccc(OC)cc3)c3cc(OC)c(OC)cc3c2=O)cc1,.,.,3%,.,?,?
COCCN(Cc1cc2cc(C)ccc2n2nnnc12)C(=S)Nc1cccc(C)c1,?,?,-2%,-10%,?,?
S=C(NCc1ccccc1)Nc1cccc2ccccc12,3.2µM*,7%,45µM*,5.6µM*,18µM*,18µM*
CC(=O)C12OC1CC1C3CCC4=CC(=O)CCC4(C)C3CCC12C (configuration not stated),2%,5%,-4%,1%,?,?
CCc1ccc(NC(=S)N(Cc2ccc(Cl)cc2)Cc2ccc(C(=O)O)cc2)cc1,31%,?,40µM*,-10%,-3%,-6%
O=C(NCCn1cc(SCc2ccccc2Cl)c2ccccc21)c1cccs1,.,.,0%,.,23µM*,?
CCC1CCc2sc(C(=O)NCc3ccccn3)cc2C1 (configuration not stated),?,?,9%,-2%,15µM*,10µM*
